Assay [1] can be described thus: qHTS assay for small molecule agonists of the p53 signaling pathway (AID 651631; calls by dose curve; also: nearly all actives have a fitted effect of over 15% in size; also: potency is read from the fitted curve at half-maximal effect). An outline of the steps:
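Readout was fluorescence from the LiveBLAzer FRET substrate, applied for 2 h at room temperature after 16 h compound exposure at 37 °C. Cells were the p53RE-bla HCT-116 line, with beta-lactamase driven by p53 response elements.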
On the technique in general: qHTS replaces the single test concentration by a dilution series.

The target in assay [2] is Glucocorticoid receptor (Homo sapiens) (UniProt P04150). Nature of the assay: qHTS assay to identify small molecule agonists of the glucocorticoid receptor (GR) signaling pathway (AID 720691; active = well fitted activation curve with a large enough effect in the signal ratio in the repeat runs, not every such curve was filed as active; the % refers to the signal ratio). An outline of the steps: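 Agonist-mode qHTS in HeLa cells stably expressing a glucocorticoid-response-element beta-lactamase reporter. Fluorescence intensity read with FRET substrate (2 h, room temperature) after 18 h compound treatment at 37 C.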
Chain of Glucocorticoid receptor (Homo sapiens) (P04150 whole entry, looked up): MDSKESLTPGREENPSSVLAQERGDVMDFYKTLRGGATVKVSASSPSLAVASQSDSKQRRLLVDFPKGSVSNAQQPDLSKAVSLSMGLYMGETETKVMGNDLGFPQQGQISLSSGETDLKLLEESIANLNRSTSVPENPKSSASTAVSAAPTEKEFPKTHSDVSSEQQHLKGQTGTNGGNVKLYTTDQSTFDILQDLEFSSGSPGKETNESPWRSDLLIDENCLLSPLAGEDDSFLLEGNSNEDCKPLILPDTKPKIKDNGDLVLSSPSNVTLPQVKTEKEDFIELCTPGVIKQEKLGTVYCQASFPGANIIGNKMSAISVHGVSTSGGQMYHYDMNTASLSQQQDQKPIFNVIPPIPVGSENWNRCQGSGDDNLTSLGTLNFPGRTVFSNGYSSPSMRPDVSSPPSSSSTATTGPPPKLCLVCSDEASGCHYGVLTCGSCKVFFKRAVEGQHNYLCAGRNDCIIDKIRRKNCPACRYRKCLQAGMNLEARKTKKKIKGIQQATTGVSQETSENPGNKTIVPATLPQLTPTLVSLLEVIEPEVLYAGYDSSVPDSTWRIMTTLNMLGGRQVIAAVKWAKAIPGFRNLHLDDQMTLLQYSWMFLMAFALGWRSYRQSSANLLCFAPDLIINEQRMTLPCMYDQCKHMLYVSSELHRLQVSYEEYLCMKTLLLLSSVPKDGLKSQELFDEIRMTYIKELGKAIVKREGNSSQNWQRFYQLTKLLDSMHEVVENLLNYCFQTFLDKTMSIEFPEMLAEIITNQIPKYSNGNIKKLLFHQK

For assay [3] the target is unchanged. Briefly: qHTS assay to identify small molecule antagonists of the glucocorticoid receptor (GR) signaling pathway (AID 720692; active = well fitted inhibition curve with a large enough effect in the signal ratio in the repeat runs, not every such curve was filed as active; the % refers to the signal ratio; also: potency is read from the fitted curve at half-maximal effect). An outline of the steps:
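Inhibition of dexamethasone-driven (5 nM final) beta-lactamase expression was measured in GRE-reporter HeLa cells over 18 h at 37C. Fluorescence was read after 2 h with the B/G FRET substrate at room temperature.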

Assay [4] has as its target Estrogen receptor (Homo sapiens) (UniProt P03372). Briefly: qHTS assay to identify small molecule antagonists of the estrogen receptor alpha (ER-alpha) signaling pathway (AID 743069; active = well fitted curve in the direction sought with a large enough effect in the signal ratio in the repeat runs, not every such curve was filed as active; the % refers to the signal ratio). An outline of the steps:
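In this cell-based reporter format, GripTite HEK293 cells harbouring ER-alpha-UAS-bla were grown overnight with 2% charcoal-stripped FBS, dosed with DMSO-dissolved compounds, then challenged with 17beta-estradiol. After 18 hr at 37C, beta-lactamase activity was detected by FRET fluorescence.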

Assay [5] can be described thus: qHTS assay for small molecule disruptors of the mitochondrial membrane potential (AID 720635). Also: potency is read from the fitted curve at half-maximal effect. Put shortly: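 HepG2 cells exposed to compound 1 hr at 37C, then Mito-MPS dye 30 min. Ratio read of aggregate (540/590 nm) versus monomer (490/535 nm) fluorescence.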
The nature of assay [6]: qHTS assay to identify small molecule antagonists of the estrogen receptor alpha (ER-alpha) signaling pathway using the BG1 cell line (AID 743080; calls by dose curve;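 also: BG1 cells stimulated with 17beta-estradiol alongside compound; series mostly up to about 70 µM; nearly all actives have a fitted effect of over 25% in size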). An outline of the steps: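 Endogenous full-length ER-alpha in BG1-Luc-4E2 cells drives a stably integrated 4×ERE luciferase gene; compounds were tested against 17beta-estradiol over 21.5 h, with luminescence and multiplexed viability fluorescence recorded.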

The target in assay [7] is Androgen receptor (Homo sapiens) (UniProt P10275). Nature of the assay: qHTS assay to identify small molecule antagonists of the androgen receptor (AR) signaling pathway (AID 743035; active = well fitted inhibition curve with a large enough effect in the signal ratio in the repeat runs, not every such curve was filed as active; the % refers to the signal ratio; also: potency is read from the fitted curve at half-maximal effect). An outline of the steps:
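Antagonist mode: AR-bla HEK293 cells co-treated with test compounds and agonist R1881 for 16 h at 37C, 5% CO2. Beta-lactamase activity read as FRET fluorescence after 2 h room-temperature substrate loading.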

For assay [8] the target is unchanged. Nature of the assay: qHTS assay to identify small molecule antagonists of the androgen receptor (AR) signaling pathway using the MDA cell line (AID 743042; also: nearly all actives have a fitted effect of over 55% in size; also: potency is read from the fitted curve at half-maximal effect). Put shortly:
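MDA-kb2 breast carcinoma cells carrying MMTV-luciferase (AR/GR responsive) were co-treated with compounds and the agonist R1881 for 16 h at 37C. Inhibition read as ONE-Glo luminescence; CellTiter-Fluor fluorescence measured in parallel for cytotoxicity.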

The target is the same in assay [9]. Briefly: qHTS assay to identify small molecule agonists of the androgen receptor (AR) signaling pathway using the MDA cell line (AID 743040; also: nearly all actives have a fitted effect of over 20% in size; also: potency is read from the fitted curve at half-maximal effect). An outline of the steps: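 Testing was done with the MDA-kb2 AR-luc line, a human breast carcinoma stably transfected with MMTV-luciferase containing AR and GR response elements. Cells were exposed 16 h at 37C before ONE-Glo luminescence detection.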

Assay [10] concerns the target Nuclear receptor subfamily 1 group I member 2 (Rattus norvegicus) (UniProt Q9R1A7). Nature of the assay: Rat pregnane X receptor (rPXR) activation by small molecules, qHTS assay (AID 1346983). Also: nearly all actives have a fitted effect of over 20% in size. Particulars: rPXR luciferase reporter cells, One-Glo luminescence, 24 h; max activation: active compounds read high. An outline of the steps:
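Cell-based rPXR activation assay: rPXR cells, 2,000 per well, rested 5hr at 37 C, then exposed to compounds in DMSO for 24 hr at 37 C. Luciferase activity read by One-Glo luminescence after 30 min at room temperature.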

The values below come from PubChem BioAssay (Tox21).

Where “and” joins values, the source holds several entries; their conditions need not be identical. Identical values can stand only once. A number with no mark means an inactive call. Records with an inconclusive call do not appear. Calls of active or inactive are those of the source. Unless noted, calls follow the shape of the dose curve; as a rule, active = well fitted curve in the direction sought with a large enough effect in the repeat runs; inconclusive = weak or mixed curves; inactive = no such curve, though single readings can be large; an effect the other way counts as inactive or inconclusive.
% is scaled to controls: 0 for no effect and ±100 for the full control effect.

Chain of Estrogen receptor (Homo sapiens) (P03372 whole entry, looked up): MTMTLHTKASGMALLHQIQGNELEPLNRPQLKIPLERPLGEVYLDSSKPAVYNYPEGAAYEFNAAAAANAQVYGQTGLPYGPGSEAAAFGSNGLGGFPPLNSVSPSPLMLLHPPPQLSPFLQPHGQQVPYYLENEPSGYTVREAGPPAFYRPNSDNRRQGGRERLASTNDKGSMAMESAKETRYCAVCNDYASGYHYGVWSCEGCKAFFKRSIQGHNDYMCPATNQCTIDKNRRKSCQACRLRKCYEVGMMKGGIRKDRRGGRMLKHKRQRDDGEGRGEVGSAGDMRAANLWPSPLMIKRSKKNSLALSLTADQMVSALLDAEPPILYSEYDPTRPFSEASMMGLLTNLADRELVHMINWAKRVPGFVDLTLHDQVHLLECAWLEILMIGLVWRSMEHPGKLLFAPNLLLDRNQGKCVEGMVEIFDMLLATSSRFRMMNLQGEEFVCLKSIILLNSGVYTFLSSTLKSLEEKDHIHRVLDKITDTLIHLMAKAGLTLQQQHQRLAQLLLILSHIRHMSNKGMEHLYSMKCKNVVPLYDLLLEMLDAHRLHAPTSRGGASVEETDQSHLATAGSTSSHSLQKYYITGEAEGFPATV
Chain of Nuclear receptor subfamily 1 group I member 2 (Rattus norvegicus) (Q9R1A7 whole entry, looked up): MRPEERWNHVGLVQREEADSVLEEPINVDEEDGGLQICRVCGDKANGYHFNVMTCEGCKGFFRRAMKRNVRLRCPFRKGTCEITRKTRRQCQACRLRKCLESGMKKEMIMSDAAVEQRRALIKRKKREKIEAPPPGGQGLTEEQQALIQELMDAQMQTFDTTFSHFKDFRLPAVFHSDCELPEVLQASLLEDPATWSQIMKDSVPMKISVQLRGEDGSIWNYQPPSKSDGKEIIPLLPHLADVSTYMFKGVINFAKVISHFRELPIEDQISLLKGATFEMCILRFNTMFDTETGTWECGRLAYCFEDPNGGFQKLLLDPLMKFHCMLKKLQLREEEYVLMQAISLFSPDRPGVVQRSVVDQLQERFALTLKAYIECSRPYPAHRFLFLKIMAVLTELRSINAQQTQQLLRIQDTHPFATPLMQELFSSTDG
Chain of Androgen receptor (Homo sapiens) (P10275 whole entry, looked up): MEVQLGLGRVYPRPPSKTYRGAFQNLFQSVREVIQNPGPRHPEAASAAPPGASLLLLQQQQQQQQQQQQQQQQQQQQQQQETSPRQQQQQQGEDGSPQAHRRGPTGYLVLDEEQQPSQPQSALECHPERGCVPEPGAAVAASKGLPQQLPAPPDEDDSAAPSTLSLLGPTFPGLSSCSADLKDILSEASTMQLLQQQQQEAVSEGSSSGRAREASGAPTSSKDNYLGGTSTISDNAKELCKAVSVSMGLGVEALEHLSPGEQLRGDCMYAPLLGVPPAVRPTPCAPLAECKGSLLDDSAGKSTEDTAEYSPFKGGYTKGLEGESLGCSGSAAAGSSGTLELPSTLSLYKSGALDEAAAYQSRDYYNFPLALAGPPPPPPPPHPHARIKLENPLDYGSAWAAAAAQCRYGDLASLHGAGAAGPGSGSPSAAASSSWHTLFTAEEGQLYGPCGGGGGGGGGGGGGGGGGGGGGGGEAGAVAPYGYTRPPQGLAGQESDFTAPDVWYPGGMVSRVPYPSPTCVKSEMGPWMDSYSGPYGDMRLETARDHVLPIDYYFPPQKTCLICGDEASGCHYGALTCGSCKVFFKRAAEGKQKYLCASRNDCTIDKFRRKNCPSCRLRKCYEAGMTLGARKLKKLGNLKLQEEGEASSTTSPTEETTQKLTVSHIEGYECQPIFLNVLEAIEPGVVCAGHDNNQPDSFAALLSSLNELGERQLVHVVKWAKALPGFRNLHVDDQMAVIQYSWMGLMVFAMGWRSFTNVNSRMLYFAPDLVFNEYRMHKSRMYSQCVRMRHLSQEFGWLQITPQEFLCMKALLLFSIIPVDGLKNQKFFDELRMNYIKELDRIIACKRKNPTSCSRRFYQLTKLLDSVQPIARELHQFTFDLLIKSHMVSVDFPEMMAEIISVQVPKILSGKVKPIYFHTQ

Turning to `O=C1OC2(c3cc(Br)c(O)cc3Oc3c2cc(Br)c(O)[c]3[Hg])c2ccccc21` (configuration not stated), the Potency entry in assay [1], in [2], in assay [3] and in assay [4] was “inactive” in each case.

As to `CN1C(=O)CC(=O)N(c2ccccc2)c2cc(Cl)ccc21`, the Potency result in assay [1], in assay [5], in [2], in assay [3], in assay [4] and in [6] was “inactive” throughout.

Consider `C[C@@H](Cc1ccccc1)N(C)C`, for which the Potency entry in assay [1], in [5], in [7] and in assay [8] was “inactive” in each case.

Take `CC(=O)[C@H]1CC[C@H]2[C@@H]3CC[C@@H]4C[C@H](O)CC[C@]4(C)[C@H]3CC[C@]12C`: the Potency result in assay [1], in [2] and in [4] was “inactive” throughout.

In the case of `O=C(OCCN1CCCCC1)C(O)(c1ccccc1)c1ccccc1`, the Potency result in assay [4] and in [6] was “inactive” throughout.

As for `CN1CCCC(=C(c2cccs2)c2cccs2)C1`, the Potency entry in assay [7], in [8], in [4] and in assay [6] was “inactive” in each case.

On to `COc1ccc2c3c1O[C@H]1[C@@H](O)C=C[C@H]4[C@@H](C2)NCC[C@@]341`, for which the Potency result in assay [1], in assay [5], in assay [2], in assay [3], in assay [4] and in assay [6] was “inactive” each time.

Regarding `CCCCCc1cc(O)c2c(c1)OC(C)(C)[C@@H]1CCC(C)=C[C@@H]21`, in assay [5], the Potency was 3.76 µM (active). Also, the Potency result in assay [8] and in assay [6] was “inactive” in each case.

For `C/C(=C\c1csc(C)n1)[C@@H]1C[C@@H]2O[C@]2(C)CCC[C@H](C)[C@H](O)[C@@H](C)C(=O)C(C)(C)[C@@H](O)CC(=O)O1`, the Potency result in assay [2], in assay [9], in assay [8] and in [4] was “inactive” each time. Moreover, the Potency in [7] is 0.0239 µM (active).

On to `COC(=O)[C@@H]1[C@H]2CC[C@@H](C[C@H]1OC(=O)c1ccccc1)N2C`, for which the Potency result in [1], in [7], in [8], in assay [4] and in assay [6] was “inactive” in each case.

`C[C@]12CC[C@H](O)C[C@H]1CC[C@@H]1[C@@H]2CC[C@]2(C)[C@@H](c3ccc(=O)oc3)C[C@H]3O[C@]132`: in [2], the Potency entry was “inactive”. The Potency in assay [7] was 6.01 µM (active); in assay [8] it was 21.1 µM (active).

`O=C(NC(=O)c1c(F)cccc1F)Nc1ccc(Cl)c(Oc2ncc(C(F)(F)F)cc2Cl)c1`: the Potency in [5] was 2.98 µM (active). Further, the Potency result in assay [4] and in assay [6] was “inactive” in each case.

For the molecule `Oc1ccc2c3c1O[C@H]1[C@@H](O)CC[C@@]4(O)[C@@H](C2)N(CC2CCC2)CC[C@]314`, the Potency entry in assay [2], in assay [3] and in assay [8] was “inactive” in each case. Besides, the max activation in assay [10] was -0.605%.

For the molecule `c1ccc(C2(N3CCCC3)CCCCC2)cc1`, the Potency in assay [5] is 19.7 µM (active). Besides, the Potency entry in [2] was “inactive”.

Turning to `COc1ccc(OC)c([C@@H](O)[C@H](C)N)c1`, the Potency result in assay [1], in assay [5], in assay [2], in assay [3], in assay [8] and in assay [4] was “inactive” in each case. Also, the Potency entry in [6] was “inactive”.

Take `CCCC(C)C1(CC)C(=O)NC(=O)NC1=O` (configuration not stated): in assay [4], the Potency entry is “inactive”.

For the molecule `NCC[C@H](O)C(=O)N[C@@H]1C[C@H](N)[C@@H](O[C@H]2O[C@H](CN)[C@@H](O)[C@H](O)[C@H]2N)[C@H](O[C@@H]2O[C@H](CO)[C@@H](O)[C@H]2O)[C@H]1O`, the Potency entry in assay [9] and in assay [8] was “inactive” each time.

In the case of `CCCCCCCCCC(=O)O[C@H]1CC[C@H]2[C@@H]3CCC4=CC(=O)CC[C@]4(C)[C@H]3CC[C@]12C`, the Potency result in assay [5], in assay [2], in assay [4] and in assay [6] was “inactive” in each case.

Regarding `C=CCN1CC[C@]23c4c5ccc(O)c4O[C@H]2[C@@H](O)C=C[C@H]3[C@H]1C5`, the Potency result in assay [5], in assay [7] and in [8] was “inactive” each time.

Consider `CC1(C)[C@H](C=C(Cl)Cl)[C@H]1C(=O)OCc1c(F)c(F)cc(F)c1F`, for which the Potency entry in assay [2], in assay [3], in [4] and in assay [6] was “inactive” each time.

Consider `O[C@H]1[C@H]2[C@H](O)CCCN2C[C@H]1O`, for which the Potency entry in assay [5], in assay [2], in [3], in [4] and in assay [6] was “inactive” each time.

As to `Clc1ccc2c(c1)C(c1ccccc1)=NCc1nncn1-2`, the Potency entry in assay [1], in assay [2], in assay [3], in [8] and in assay [4] was “inactive” throughout.

Consider `C[C@]12C=CC(=O)C=C1CC[C@@H]1[C@@H]2CC[C@]2(C)OC(=O)CC[C@@H]12`, for which the Potency result in [1], in [5] and in assay [6] was “inactive” throughout.

Regarding `CCC1(CC)C(=O)NC(=O)N(C)C1=O`, the Potency result in [1], in [2], in assay [3] and in assay [4] was “inactive” each time.

On to `CC(Cc1ccccc1)NC=O` (configuration not stated), for which the Potency entry in assay [1] and in assay [5] was “inactive” in each case.

Take `CC(=O)O[C@H]1CC[C@H]2[C@@H]3CCC4=CC(=O)CCC4=C3C=C[C@]12C`: the Potency result in [1], in assay [2] and in [8] was “inactive” each time. Besides, the figures for the Potency in assay [3] and in assay [9] were 2.68 µM (active) and 0.0017 µM (active), respectively.

`O=C(C[C@@H]1NCCC[C@H]1O)Cn1cnc2cc(Br)c(Cl)cc2c1=O`: the Potency result in assay [1], in assay [2], in assay [3] and in assay [4] was “inactive” each time.

On to `[S]=[Sb](=[S])[S][Sb](=[S])=[S]`, for which the Potency result in assay [1], in [5], in assay [2], in assay [3], in assay [4] and in [6] was “inactive” throughout.

For the molecule `C=CCC1(C(C)CCC)C(=O)N=C(S)NC1=O` (configuration not stated), the Potency result in assay [1], in assay [2], in [3], in assay [8], in [4] and in assay [6] was “inactive” in each case. Moreover, in [10], the max activation was -2.22%.

Regarding `CCC/C=C/C=C/C(=O)O[C@H]1/C(=C/C(=O)OC)C[C@H]2C[C@H]([C@@H](C)O)OC(=O)C[C@H](O)C[C@@H]3C[C@H](OC(C)=O)C(C)(C)[C@](O)(C[C@@H]4C/C(=C/C(=O)OC)C[C@H](/C=C/C(C)(C)[C@]1(O)O2)O4)O3`, the Potency in [5] was 0.0038 µM (active). In addition, the Potency result in [3], in assay [4] and in assay [6] was “inactive” each time. Besides, the max activation in assay [10] is 2.43%.

With `CCC(=O)O[C@@](Cc1ccccc1)(c1ccccc1)[C@@H](C)CN(C)C`, the Potency entry in assay [1] was “inactive”.

On to `Cc1cc(C)cc(C(=O)OC2C[C@H]3CC[C@@H](C2)N3C)c1` (some centres not stated), for which the Potency entry in assay [2], in assay [4] and in [6] was “inactive” in each case. Further, the max activation in [10] is -1.64%.

As for `Oc1cc[c]([Hg][Cl])cc1`, the Potency was 23.7 µM (active) in assay [1]; 11.9 µM (active) in assay [5]; 19 µM (active) in assay [7]; 8.41 µM (active) and 5.96 µM (active) in assay [8]. The Potency entry in assay [9] is “inactive”.

For the molecule `CN=C1CN(O)C(c2ccccc2)=c2cc(Cl)ccc2=N1`, the Potency result in assay [1], in assay [2], in [3], in assay [4] and in assay [6] was “inactive” in each case.

As for `CNC1(c2ccccc2Cl)CCCCC1=O` (configuration not stated), the Potency result in [1], in assay [2], in assay [3], in assay [4] and in [6] was “inactive” throughout. In [10], the max activation was -2.7% and 3.43%.
